Screening results as filed in PubChem BioAssay.
A selection: hits, their analogues and other compounds. The true share with any hit is near 21%.
Pf growth 48h: Primary qHTS for delayed death inhibitors of the malarial parasite plastid, 48 hour incubation. P. falciparum luciferase growth in erythrocytes, 48 h. Potency, µM (series often up to 28.7 µM), usual class: inhibitors. 5.9% of 310,000 active
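Growth was read as firefly luciferase luminescence after a 48 h, 37 C, 5% CO2 exposure of compounds to reporter-bearing P. falciparum cultures (0.1% parasitemia, 2% hematocrit final) in Albumax-supplemented RPMI 1640.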
Sm TGR block: qHTS Assay for the Inhibitors of Schistosoma Mansoni Peroxiredoxins; Schistosoma mansoni thioredoxin glutathione reductase (TGR), Q962Y6; purified TGR, DTNB reduction, TNB absorbance 405 nm; Potency, µM (highest dose often 114 µM), hits mostly inhibitors; 3% of 360,000 active; note: nearly all actives have a fitted effect of over 60% in size
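TGR 20 nM + NADPH 100 uM (dispensed conc.), cpd preinc 15 min RT; start with NADPH (500 uM addition) then DTNB (15 mM addition). Kinetic TNB absorbance, 405 nm filter. Four-parameter Hill fit across titration.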
Shiga toxin inh: A qHTS for Small Molecule Inhibitors of Shiga Toxin; 9.2% of 290,000 active; inhibition, % at 38.7 µM; AID 2315, 2010; Vero cells, Shiga toxin protein synthesis inhibition reporter; in the data active = inhibition mostly above about 28%, no sharp cut-off; inactive = mostly below about 43%
Cycloheximide cs: Cycloheximide Counterscreen for Small Molecule Inhibitors of Shiga Toxin; 12% of 300,000 active; cell reporter, cycloheximide protein synthesis inhibition counterscreen; max response, %; in the data active = max response mostly above about 13%, no sharp cut-off; inactive = mostly below about 14%; note: read at 38.3 µM for the half of the compounds with a filed dose
NS1 inh: qHTS Assay for Inhibitors of Influenza NS1 Protein Function | Potency, µM (titrated, usually from 46.1 µM) | 0.4% of 270,000 active | AID 2326, 2010; calls by dose curve; note: actives are rising curves; nearly all actives have a fitted effect of over 50% in size
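Compounds were scored for reversing the slow growth caused by influenza A NS1 in S. cerevisiae, measured by optical density at 600 nm. Assay medium contained 2% galactose at pH 6.0; NS1-free yeast of the same strain were the positive control.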
Pf growth 96h: Primary qHTS for delayed death inhibitors of the malarial parasite plastid, 96 hour incubation; 6.9% of 320,000 active; Potency, µM (top dose mostly 28.7 µM), most hits filed as inhibitors; P. falciparum luciferase reporter growth, 96 h
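Two parasite generations (96 h, 37 C, 5% CO2) of compound exposure in infected erythrocytes (0.05% parasitemia, 2% hematocrit). Luciferase-reporter P. falciparum; decreased luminescence indicates inhibited growth, aimed at apicoplast-acting delayed death.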
Hits are given with their value; i = inactive; ? = inconclusive; nt = not tested or not shown; + = active, no number; [ ] = dose if it differs, or a comment. Unless noted, calls come from the whole dose curve; as a rule, active = well fitted curve in the direction sought with a large enough effect; inconclusive = small, poorly fitted or top-dose-only effect, or another doubt; inactive = no such curve, though single readings can be large; an effect the other way counts as inactive or inconclusive.

SMILES	Pf growth 48h	Sm TGR block	Shiga toxin inh	Cycloheximide cs	NS1 inh	Pf growth 96h
COC(=O)c1cnc2ccccc2n1	i	i	i	15.8	i	i
CCOC(=O)c1ncc2[nH]c3cccc(OC(C)C)c3c2c1C	nt	nt	i	i	nt	nt
N#Cc1cccn1-c1nccc(-c2cccs2)n1	i	i	76.8	29.1	nt	i
COc1ccccc1CNC(=O)CN1C(=O)COc2ccc(S(=O)(=O)Nc3ccccc3)cc21	nt	i	nt	nt	nt	nt
COc1ccccc1CNC(=O)C1CCN(S(=O)(=O)c2cccc([N+](=O)[O-])c2)CC1	i	i	i	i	i	i
Cc1ccc(CSc2cn(CC(=O)N3CCCC3)c3ccccc23)cc1	nt	i	nt	nt	nt	nt
CSC[C@H](NC(=O)COc1cc2c(c3oc(=O)cc(C)c13)CCC(C)(C)O2)C(=O)O	i	i	i	i	i	i
CC(C)CC(=O)Nc1ccc(C(=O)OCc2cc(=O)n3nc(C(C)C)sc3n2)cc1	nt	i	nt	nt	nt	nt
C[C@@]1([C@@H](NC(=O)c2cccs2)c2ccc(-c3ccccc3)cc2)C[C@H]1C1CCCCC1	1.9µM	i	i	i	i	2.6µM
CC(/C=C1\SC(=O)N(CC(=O)Nc2cccc(O)c2)C1=O)=C\c1ccccc1	i	i	i	i	i	?
NNC(=O)CN1C(c2ccc(Br)cc2)=Nc2ccc(Br)cc2C1c1ccccc1 (stereo unspecified)	10.4µM	i	i	i	i	?
CCCCSC(=O)Nc1ccccc1	i	?	85	31	i	i
CCc1ccc(C(=O)COC(=O)c2cccc(N3C(=O)c4c(C)nc5ccccc5c4C3=O)c2)cc1	i	i	103	56	i	?
Cc1cc(N/N=C/c2ccccc2O)nc(N2CCOCC2)n1	10µM	i	i	i	i	?
CCc1ccccc1NC(=O)Cn1nc(-c2cc(C)ccc2C)c2c(c1=O)CCCC2	nt	i	nt	nt	nt	nt
COc1ccccc1Nc1nc(N)nc(CSc2nccc(C)n2)n1	i	i	i	i	i	0.928µM
CC(Sc1ccc(Cl)cc1)C(=O)NNC(=O)c1csc(N2CCOCC2)n1 (stereo unspecified)	i	i	i	i	i	i
COc1ccc(-c2nncnn2)cc1	?	i	i	i	i	6.6µM
CCC(C)c1ccc(S(=O)(=O)N2CCN(C(=O)COc3ccc4c(C)cc(=O)oc4c3)CC2)cc1 (stereo unspecified)	nt	i	i	i	i	?
CCOC(=O)c1ccc(NC(=O)Nc2ncccc2C)cc1	i	i	i	i	i	i
COc1ccccc1C1N(c2cc(Cl)ccc2OC)C(=O)C2CCCN21 (stereo unspecified)	nt	i	i	i	i	i
Cc1ccc(O)c(NC(=O)c2cc(-c3cccs3)on2)c1	?	i	79.0	21.2	i	i
COc1ccc(-c2cn3nc(SCC(=O)NCC4CCCO4)ccc3n2)cc1 (stereo unspecified)	i	i	61.3	26.2	i	i
Cc1nn(-c2nc3ccccc3[nH]2)c(N)c1-c1ccccc1	i	i	67	42	i	i
CCCOc1ccc(C(=O)NNC(=S)NC(=O)c2ccccc2)cc1	10µM	i	i	i	i	3.3µM
SMILES	Pf growth 48h	Sm TGR block	Shiga toxin inh	Cycloheximide cs	NS1 inh	Pf growth 96h
CCCCCCCNC(=O)C1(CC2CC(c3ccccc3)=NO2)CCN(C(=O)OC(C)(C)C)CC1 (stereo unspecified)	2.9µM	i	nt	nt	nt	6.6µM
c1ccc(COc2cccc(CN3CCc4ccccc4C3)c2)cc1	i	i	105.1	40.8	i	?
Cc1ccccc1-c1nc2ccccc2[nH]1	i	i	95	46	i	i
COc1ccc(NC(=O)CCS(=O)(=O)c2ccccc2Cl)cc1S(=O)(=O)Nc1ccc(Cl)cc1	i	nt	i	i	i	i
CCCC(=O)Nc1ccc(-c2nc3ncccc3o2)cc1	i	i	i	20	i	?
O=C(NC1CCCCCC1)c1ccc(Cl)c(S(=O)(=O)N2CCOCC2)c1	?	i	i	i	i	i
Cc1cc(C)c(C)c(S(=O)(=O)N2CCC(C(=O)N3CCCC3)CC2)c1C	12µM	i	nt	nt	nt	12µM
CCS(=O)(=O)c1ncc(Cl)c(C(=O)N(Cc2ccccc2)c2ccc(OC)cc2)n1	nt	40µM	nt	nt	nt	nt
Oc1ccc(Nc2nc(-c3cccs3)cs2)cc1	i	i	i	i	i	i
CCn1nnnc1SCC(=O)Nc1nc2ccc(OC)cc2s1	i	i	+	25	i	i
COc1ccc(N(CC(O)Cn2c(C)nc3ccccc32)S(=O)(=O)c2ccccc2)cc1 (stereo unspecified)	?	i	i	i	nt	?
CCOc1ccccc1OCC(=O)NCc1ccco1	i	20µM	i	i	i	?
